Experimental data taken from PubChem BioAssay AID1159580 (chemical genetic matrix, 2015).
In all, about 5,500 compounds went through this assay and about 2,000 (36%) were called active. About 18% were inconclusive and are not listed. No stated cut-off is given here; in the data, active means normalized growth mostly below about 0.91 (no sharp cut-off); inconclusive means no clear call, values can overlap the other calls; inactive means mostly above about 0.92. The list shows a part of the results.

Test: chemical genetic growth profiling, strain panel (AID 1159580);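 further: tested at 20 µM; growth read once vehicle control cultures reached saturation at 30 °C; 1 = growth at the plate median or of vehicle wells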
Conditions: growth OD
[1] = S. cerevisiae deletion strains, locus YAL013W, strain DEP1, stronger effect = lower value
[2] = S. cerevisiae deletion strains, locus YBR229C, strain ROT2, stronger effect = lower value
[3] = S. cerevisiae deletion strains, locus YDL101C, strain DUN1, stronger effect = lower value
[4] = S. cerevisiae deletion strains, locus YDR150W, strain NUM1, stronger effect = lower value
[5] = S. cerevisiae deletion strains, locus YEL061C, strain CIN8, stronger effect = lower value
[6] = S. cerevisiae deletion strains, locus YGR078C, strain PAC10, stronger effect = lower value
[7] = S. cerevisiae deletion strains, locus YHR030C, strain SLT2, stronger effect = lower value
[8] = S. cerevisiae deletion strains, locus YJR043C, strain POL32, stronger effect = lower value
[9] = S. cerevisiae deletion strains, locus YJR075W, strain HOC1, stronger effect = lower value
[10] = S. cerevisiae deletion strains, locus YLR039C, strain RIC1, stronger effect = lower value
[11] = S. cerevisiae deletion strains, locus YLR262C, strain YPT6, stronger effect = lower value
[12] = S. cerevisiae deletion strains, locus YMR263W, strain SAP30, stronger effect = lower value
[13] = S. cerevisiae deletion strains, locus YMR307W, strain GAS1, stronger effect = lower value
[14] = S. cerevisiae deletion strains, locus YNL153C, strain GIM3, stronger effect = lower value
[15] = S. cerevisiae deletion strains, locus YNL322C, strain KRE1, stronger effect = lower value
[16] = S. cerevisiae deletion strains, locus YOL006C, strain TOP1, stronger effect = lower value
[17] = S. cerevisiae deletion strains, locus YPL055C, strain LGE1, stronger effect = lower value
[18] = S. cerevisiae deletion strains, locus YPL241C, strain CIN2, stronger effect = lower value

Measured: normalized growth

Cc1oc(S(=O)(=O)N(C)C)cc1C(=O)O
inactive: [1] 1.03 | [2] 1 | [3] 0.952 | [4] 1 | [5] 1.02 | [6] 1.01 | [7] 1.06 | S. cerevisiae deletion strains, locus YHR087W, strain rtc3, stronger effect = lower value 1.03 | S. cerevisiae deletion strains, locus YJL187C, strain SWE1, stronger effect = lower value 0.997 | [8] 0.987 | [9] 1 | [10] 1.07 | S. cerevisiae deletion strains, locus YLR058C, strain SHM2 (second series), stronger effect = lower value 1 | S. cerevisiae deletion strains, locus YLR085C, strain ARP6, stronger effect = lower value 1.08 | [11] 1.01 | S. cerevisiae deletion strains, locus YML094W, strain GIM5, stronger effect = lower value 1.06 | S. cerevisiae deletion strains, locus YMR219W, strain ESC1, stronger effect = lower value 1.01 | [12] 0.985 | [13] 0.976 | [14] 1.01 | S. cerevisiae deletion strains, locus YNL298W, strain CLA4 (second series), stronger effect = lower value 1 | [15] 1 | S. cerevisiae deletion strains, locus YNR030W, strain Alg12, stronger effect = lower value 1.02 | [16] 1.06 | [17] 1.08 | [18] 1.09 | S. cerevisiae deletion strains, locus YPR135W, strain CTF4, stronger effect = lower value 1.34

O=C(CCCCCCCCCCCCC1CCCC1)Nc1ccc(S(=O)(=O)c2ccc(NC(=O)CCCCCCCCCCCCC3CCCC3)cc2)cc1
inactive: [1] 1.01 | S. cerevisiae deletion strains, locus YBR021W, strain FUR4, stronger effect = lower value 1.04 | [2] 1.02 | S. cerevisiae deletion strains, locus YCL029C, strain bik1, stronger effect = lower value 0.992 | S. cerevisiae deletion strains, locus YDL035C, strain GPR1, stronger effect = lower value 1.02 | S. cerevisiae deletion strains, locus YDL074C, strain BRE1, stronger effect = lower value 1.07 | [3] 1.03 | S. cerevisiae deletion strains, locus YDL134C, strain PPH21, stronger effect = lower value 1.03 | S. cerevisiae deletion strains, locus YDL185W, strain tfp1, stronger effect = lower value 1.01 | S. cerevisiae deletion strains, locus YDL192W, strain arf1, stronger effect = lower value 0.997 | S. cerevisiae deletion strains, locus YDR101C, strain arx1, stronger effect = lower value 0.989 | [4] 1.02 | S. cerevisiae deletion strains, locus YDR162C, strain NBP2, stronger effect = lower value 1.03 | S. cerevisiae deletion strains, locus YDR318W, strain mcm21, stronger effect = lower value 0.989 | S. cerevisiae deletion strains, locus YDR388W, stronger effect = lower value 0.983 | S. cerevisiae deletion strains, locus YDR502C, strain sam2, stronger effect = lower value 1 | [5] 1.02 | S. cerevisiae deletion strains, locus YER110C, stronger effect = lower value 0.99 | S. cerevisiae deletion strains, locus YER155C, strain BEM2, stronger effect = lower value 1.02 | S. cerevisiae deletion strains, locus YER167W, strain BCK2, stronger effect = lower value 1.03 | S. cerevisiae deletion strains, locus YGL078C, strain dbp3, stronger effect = lower value 0.992 | S. cerevisiae deletion strains, locus YGL086W, strain mad1, stronger effect = lower value 1 | S. cerevisiae deletion strains, locus YGL248W, strain PDE1, stronger effect = lower value 1.03 | [6] 1.03 | S. cerevisiae deletion strains, locus YGR135W, strain pre9, stronger effect = lower value 1.01 | S. cerevisiae deletion strains, locus YGR229C, strain SMI1, stronger effect = lower value 1.03 | S. cerevisiae deletion strains, locus YGR252W, strain gcn5, stronger effect = lower value 0.984 | [7] 1.02 | S. cerevisiae deletion strains, locus YHR079C, strain IRE1 (second series), stronger effect = lower value 0.99 | S. cerevisiae deletion strains, locus YHR094C, strain hxt1, stronger effect = lower value 0.996 | S. cerevisiae deletion strains, locus YHR129C, strain ARP1, stronger effect = lower value 1.02 | S. cerevisiae deletion strains, locus YHR200W, strain rpn10, stronger effect = lower value 0.998 | S. cerevisiae deletion strains, locus YIL066C, strain RNR3, stronger effect = lower value 1.02 | S. cerevisiae deletion strains, locus YIL073C, strain SPO22, stronger effect = lower value 0.99 | S. cerevisiae deletion strains, locus YIL125W, strain kgd1, stronger effect = lower value 1 | S. cerevisiae deletion strains, locus YIR030C, strain dcg1, stronger effect = lower value 0.99 | S. cerevisiae deletion strains, locus YJL095W, strain BCK1, stronger effect = lower value 1.04 | S. cerevisiae deletion strains, locus YJL134W, strain LCB3, stronger effect = lower value 1.02 | S. cerevisiae deletion strains, locus YJL168C, strain set2, stronger effect = lower value 1 | S. cerevisiae deletion strains, locus YJL187C, strain SWE1 (second series), stronger effect = lower value 1.02 | [8] 1.03 | [9] 1.03 | S. cerevisiae deletion strains, locus YKL009W, strain mrt4, stronger effect = lower value 0.991 | S. cerevisiae deletion strains, locus YKL068W, stronger effect = lower value 1 | S. cerevisiae deletion strains, locus YKL085W, strain MDH1 (second series), stronger effect = lower value 1 | S. cerevisiae deletion strains, locus YKL085W, strain MDH1, stronger effect = lower value 1 | S. cerevisiae deletion strains, locus YKL190W, strain CNB1, stronger effect = lower value 1.02 | S. cerevisiae deletion strains, locus YKR001C, strain vps1, stronger effect = lower value 0.991 | [10] 1.04 | S. cerevisiae deletion strains, locus YLR058C, strain SHM2, stronger effect = lower value 1.02 | S. cerevisiae deletion strains, locus YLR102C, strain apc9, stronger effect = lower value 0.989 | [11] 1.03 | S. cerevisiae deletion strains, locus YLR268W, strain sec22, stronger effect = lower value 0.997 | S. cerevisiae deletion strains, locus YLR330W, strain CHS5, stronger effect = lower value 1.02 | S. cerevisiae deletion strains, locus YLR342W, strain FKS1 (second series), stronger effect = lower value 1.03 | S. cerevisiae deletion strains, locus YLR371W, strain rom2, stronger effect = lower value 1 | S. cerevisiae deletion strains, locus YLR418C, strain cdc73, stronger effect = lower value 1 | S. cerevisiae deletion strains, locus YML016C, strain PPZ1, stronger effect = lower value 1.03 | S. cerevisiae deletion strains, locus YML032C, strain rad52, stronger effect = lower value 1 | S. cerevisiae deletion strains, locus YML124C, strain tub3, stronger effect = lower value 0.99 | S. cerevisiae deletion strains, locus YMR078C, strain ctf18, stronger effect = lower value 0.988 | S. cerevisiae deletion strains, locus YMR223W, strain ubp8, stronger effect = lower value 0.989 | [12] 1.04 | [13] 0.981 | S. cerevisiae deletion strains, locus YNL067W, strain RPL9B, stronger effect = lower value 1.04 | S. cerevisiae deletion strains, locus YNL128W, strain TEP1, stronger effect = lower value 1.04 | [14] 1.02 | S. cerevisiae deletion strains, locus YNL233W, strain BNI4, stronger effect = lower value 1.03 | S. cerevisiae deletion strains, locus YNL250W, strain rad50, stronger effect = lower value 1 | S. cerevisiae deletion strains, locus YNL271C, strain bni1, stronger effect = lower value 0.998 | S. cerevisiae deletion strains, locus YNL298W, strain CLA4, stronger effect = lower value 1.01 | S. cerevisiae deletion strains, locus YNL307C, strain MCK1, stronger effect = lower value 0.99 | [15] 1.02 | S. cerevisiae deletion strains, locus YNR052C, strain pop2, stronger effect = lower value 0.993 | [16] 1.14 | S. cerevisiae deletion strains, locus YOL012C, strain htz1 0.857 | S. cerevisiae deletion strains, locus YOL147C, strain pex11, stronger effect = lower value 0.992 | S. cerevisiae deletion strains, locus YOR061W, strain CKA2, stronger effect = lower value 1.02 | S. cerevisiae deletion strains, locus YOR069W, strain VPS5, stronger effect = lower value 1.01 | S. cerevisiae deletion strains, locus YOR136W, strain idh2, stronger effect = lower value 0.994 | S. cerevisiae deletion strains, locus YOR144C, strain elg1, stronger effect = lower value 0.993 | S. cerevisiae deletion strains, locus YOR184W, strain ser1, stronger effect = lower value 0.99 | S. cerevisiae deletion strains, locus YOR316C, strain cot1, stronger effect = lower value 0.998 | [17] 1.05 | [18] 1.01 | S. cerevisiae deletion strains, locus YPR119W, strain clb2, stronger effect = lower value 0.984 | S. cerevisiae deletion strains, locus YPR141C, strain kar3, stronger effect = lower value 0.996 | S. cerevisiae deletion strains, locus YPR163C, strain tif3, stronger effect = lower value 0.993 | S. cerevisiae deletion strains, locus YPR167C, strain met16, stronger effect = lower value 0.997 | S. cerevisiae deletion strains, strain wtn01, stronger effect = lower value 0.997 | S. cerevisiae strains, strain wild type, stronger effect = lower value 1.01
